About 16,000 (4.4%) of roughly 360,000 compounds were called active. Roughly 9% stayed inconclusive and do not appear here. Calls follow the shape of the dose curve; as a rule, active = well fitted inhibition curve with a large enough effect; inconclusive = small, poorly fitted or top-dose-only effect; inactive = no such curve, though single readings can be large or run the other way. The entries come from a sample that favours actives as a whole.

We go through 51 compounds from PubChem BioAssay AID504333 (National Center for Advancing Translational Sciences (NCATS), 2011).
% is scaled to controls: 0 for no effect and ±100 for the full control effect; potency is read from the fitted curve at half-maximal effect.

Sequence of Bromodomain adjacent to zinc finger domain protein 2B (Homo sapiens) (Q9UIF8 whole entry, looked up, the tested form may be a part): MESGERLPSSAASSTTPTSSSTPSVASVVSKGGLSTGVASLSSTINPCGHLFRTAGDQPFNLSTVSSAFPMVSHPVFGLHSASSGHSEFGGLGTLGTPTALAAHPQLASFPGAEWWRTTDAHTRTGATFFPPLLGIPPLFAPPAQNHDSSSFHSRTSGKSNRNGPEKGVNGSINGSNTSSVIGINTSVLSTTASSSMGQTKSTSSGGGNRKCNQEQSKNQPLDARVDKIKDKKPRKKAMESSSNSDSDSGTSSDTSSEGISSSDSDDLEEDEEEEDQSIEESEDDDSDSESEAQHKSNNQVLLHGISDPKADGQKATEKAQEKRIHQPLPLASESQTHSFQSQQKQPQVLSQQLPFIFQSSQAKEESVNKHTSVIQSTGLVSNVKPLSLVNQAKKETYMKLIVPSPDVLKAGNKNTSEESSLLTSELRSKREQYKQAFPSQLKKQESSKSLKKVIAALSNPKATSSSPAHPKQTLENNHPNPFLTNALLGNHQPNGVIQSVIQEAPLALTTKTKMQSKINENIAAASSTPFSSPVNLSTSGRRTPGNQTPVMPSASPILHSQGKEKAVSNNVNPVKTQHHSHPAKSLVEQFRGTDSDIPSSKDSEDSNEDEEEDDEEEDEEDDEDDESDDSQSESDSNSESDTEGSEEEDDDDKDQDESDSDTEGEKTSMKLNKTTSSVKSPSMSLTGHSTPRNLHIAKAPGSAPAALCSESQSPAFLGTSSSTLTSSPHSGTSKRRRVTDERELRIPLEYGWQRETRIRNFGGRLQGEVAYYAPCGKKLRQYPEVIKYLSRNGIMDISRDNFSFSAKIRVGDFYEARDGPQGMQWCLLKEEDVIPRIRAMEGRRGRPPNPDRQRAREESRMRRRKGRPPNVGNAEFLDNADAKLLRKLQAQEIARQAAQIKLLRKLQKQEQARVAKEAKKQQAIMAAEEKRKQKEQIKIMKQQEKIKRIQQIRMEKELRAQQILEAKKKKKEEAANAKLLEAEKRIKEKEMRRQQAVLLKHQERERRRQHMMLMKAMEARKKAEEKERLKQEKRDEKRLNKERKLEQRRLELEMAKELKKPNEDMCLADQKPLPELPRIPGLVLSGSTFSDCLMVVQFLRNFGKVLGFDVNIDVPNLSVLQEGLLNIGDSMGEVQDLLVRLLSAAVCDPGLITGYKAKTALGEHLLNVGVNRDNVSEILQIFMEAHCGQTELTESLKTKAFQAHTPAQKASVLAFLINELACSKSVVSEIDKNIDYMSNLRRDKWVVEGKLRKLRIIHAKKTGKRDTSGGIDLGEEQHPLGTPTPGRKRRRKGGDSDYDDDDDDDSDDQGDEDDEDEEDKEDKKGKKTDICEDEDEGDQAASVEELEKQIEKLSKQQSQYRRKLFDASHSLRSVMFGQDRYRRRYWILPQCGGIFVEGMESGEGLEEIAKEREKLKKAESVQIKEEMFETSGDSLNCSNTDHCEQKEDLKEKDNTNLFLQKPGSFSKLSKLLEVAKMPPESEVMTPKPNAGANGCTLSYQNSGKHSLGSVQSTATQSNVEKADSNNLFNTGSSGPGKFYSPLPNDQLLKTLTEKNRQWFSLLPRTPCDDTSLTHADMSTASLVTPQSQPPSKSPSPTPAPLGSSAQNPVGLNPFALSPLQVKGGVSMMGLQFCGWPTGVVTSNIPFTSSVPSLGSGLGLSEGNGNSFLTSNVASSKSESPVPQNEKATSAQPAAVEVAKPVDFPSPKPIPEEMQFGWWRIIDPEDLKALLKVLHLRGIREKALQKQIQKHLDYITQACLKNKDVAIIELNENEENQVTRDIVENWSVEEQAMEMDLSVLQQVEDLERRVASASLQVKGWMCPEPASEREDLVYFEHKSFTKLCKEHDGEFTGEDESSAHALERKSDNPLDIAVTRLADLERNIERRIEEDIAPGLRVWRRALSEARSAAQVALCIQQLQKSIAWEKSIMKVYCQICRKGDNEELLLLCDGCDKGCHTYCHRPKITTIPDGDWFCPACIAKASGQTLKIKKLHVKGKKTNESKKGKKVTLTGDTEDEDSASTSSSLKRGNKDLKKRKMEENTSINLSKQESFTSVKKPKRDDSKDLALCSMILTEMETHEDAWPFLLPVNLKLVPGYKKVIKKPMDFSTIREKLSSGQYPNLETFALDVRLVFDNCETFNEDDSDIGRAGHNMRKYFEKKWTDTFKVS

The experiment has as its target Bromodomain adjacent to zinc finger domain protein 2B (Homo sapiens) (UniProt Q9UIF8). Put plainly: qHTS Assay for Inhibitors of BAZ2B. Also: nearly all actives have a fitted effect of over 60% in size. The note with it: AlphaScreen BAZ2B-H3K14Ac peptide displacement; series mostly up to 114 µM; activity change, negative = inhibition: at the top concentration. An outline of the steps: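 Protein-peptide AlphaScreen: BAZ2B 50 nM, b-H3K14Ac 50 nM, 1x PBS pH 7.4 + 0.01% Tween-20. Preincubation 30 min RT; cpd 30 min RT (top 110 uM); beads 20 min RT, light-protected.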
On the technique in general: qHTS replaces the single test concentration by a dilution series.
On to `COc1ccc(-c2nc3sc(CCNS(=O)(=O)c4ccc(F)c(C)c4)c(C)n3n2)cc1`, for which the “activity change, negative = inhibition” value is -4.23% (inactive).

As to `O=C(COc1ccccc1)NCc1ccc2c(c1)CCN2C(=O)c1ccc(F)cc1`, the “activity change, negative = inhibition” value is -11.4% (inactive).

Turning to `COc1cccc(C(=O)NNS(=O)(=O)c2ccc(F)cc2)c1`, the “activity change, negative = inhibition” value is 8.36% [at 0.457 µM] (inactive).

`CCc1ccc(S(=O)(=O)n2ccnc2)cc1`: the “activity change, negative = inhibition” value was -13.1% (inactive).

With `Clc1ccc(CSc2nncn3c2cc2occc23)cc1`, the Potency is 44.7 µM (active).

On to `Cc1ccccc1NC(=O)Cn1cc(C(=O)c2cccs2)c2ccccc21`, for which the “activity change, negative = inhibition” value is -0.676% (inactive).

As to `COc1cc(OC)c(OC)cc1/C=C/c1nc2cc3ccccc3cc2c(=O)n1-c1ccc(F)c(Cl)c1`, the “activity change, negative = inhibition” value is -24% (inactive).

For `COc1ccc(Cl)cc1NC(=O)CSc1nc(-c2cccs2)cc(C(F)(F)F)n1`, the “activity change, negative = inhibition” value is 4.09% (inactive).

As to `CC1CC(=O)Nc2ccccc2N1S(=O)(=O)c1cccs1` (stereo unspecified), the “activity change, negative = inhibition” value is 2.06% (inactive).

As to `Cc1cccc(NC(=O)c2ccc(F)c(S(=O)(=O)N(C)C3CCCCC3)c2)c1`, the “activity change, negative = inhibition” value is 0.102% (inactive).

As to `CN1CCN(C2(CNC(=O)COc3ccc(C(C)(C)C)cc3)CCCCC2)CC1`, the “activity change, negative = inhibition” value is -24.8% (inactive).

With `CC1=CC(C)(C)Nc2ccc(OC(=O)C(Cc3ccccc3)N3C(=O)C4CCCCC4C3=O)cc21` (stereo unspecified), the “activity change, negative = inhibition” value was -37.8% (inactive).

For the compound `CCOc1ccc(NC(=O)c2c(NC(=O)Cc3ccccc3)sc3c2CCC(C)C3)cc1` (stereo unspecified), the “activity change, negative = inhibition” value was -21.1% (inactive).

On to `N#C/C(=C\C1=C(N2CCOCC2)C(=C\c2ccccc2)/CC1)C(=O)Nc1ccccc1F`, for which the Potency is 2 µM (active).

`Cc1cc(C)c(NC(=O)CCc2c(C)nc3c(c(C)nn3C(C)(C)C)c2C)c(C)c1`: the “activity change, negative = inhibition” value was -12.1% (inactive).

Consider `Cc1cc(Cl)ccc1OCCCC(=O)NCc1ccccn1`, for which the “activity change, negative = inhibition” value was -6.56% (inactive).

Turning to `c1ccc(-c2cc(-c3nnc4sc(-c5ccccn5)nn34)[nH]n2)cc1`, the “activity change, negative = inhibition” value was -21.7% (inactive).

Regarding `COc1ccc(-c2nn(CC(=O)Nc3ccccc3F)c3c2cnc2ccc(F)cc23)cc1`, the “activity change, negative = inhibition” value was 0.104% (inactive).

With `Cc1cc(/C=N/NC(N)=O)c(C)n1C1CCCCC1`, the Potency is 50.1 µM (active).

For `CC(C)c1c(O)nc(SCCOc2ccc(Cl)cc2)[nH]c1=O`, the “activity change, negative = inhibition” value was -22.7% (inactive).

Consider `COc1cccc2cc(-c3nc(Cl)c4c5c(sc4n3)CC(C)CC5)c(=O)oc12` (stereo unspecified), for which the “activity change, negative = inhibition” value is 6.24% (inactive).

With `N#Cc1nc(/C=C/c2ccc(F)cc2)oc1NC1CCCCC1`, the “activity change, negative = inhibition” value is -4.26% (inactive).

For the compound `Cc1ccc(C)c(OCC(=O)N2CCN(C(=O)c3ccco3)CC2)c1`, the “activity change, negative = inhibition” value is 6.13% (inactive).

Regarding `COc1ccc(CCNC(=S)N2CCN(S(=O)(=O)c3ccc(Cl)cc3)CC2)cc1`, the “activity change, negative = inhibition” value was -22.3% (inactive).

As for `O=C(O)c1ccc(-n2nc(-c3ccccc3)c3ccccc3c2=O)cc1`, the “activity change, negative = inhibition” value is 2.92% (inactive).

Turning to `Cc1cccc(NC(=S)NCCc2ccc(Cl)cc2)c1C`, the “activity change, negative = inhibition” value was -6.6% (inactive).

As to `COc1ccccc1C(=O)N1CCN=C1SCc1cccnc1`, the “activity change, negative = inhibition” value is -5.61% (inactive).

With `COc1ccc(CNC(=O)COCc2cc(-c3cccs3)on2)cc1OC`, the “activity change, negative = inhibition” value is -0.39% (inactive).

As to `COc1ccc(N2C(=O)C(Cc3ccccc3)NC2=S)cc1` (stereo unspecified), the “activity change, negative = inhibition” value was -3.55% (inactive).

Take `O=C(NCCNc1ccccc1[N+](=O)[O-])c1ccccc1F`: the “activity change, negative = inhibition” value is 8.95% [at 0.457 µM] (inactive).

Regarding `O=C(C1CCN(Cc2ccc(Cl)cc2)CC1)N1CCN(Cc2ccc3c(c2)OCO3)CC1`, the Potency is 50.1 µM (active).

For `COc1ccc(CNC(=O)CS(=O)Cc2nc(-c3cccc(C)c3)oc2C)cc1` (stereo unspecified), the “activity change, negative = inhibition” value was -24.3% (inactive).

As to `Cc1ccc(C)c(N2CCN(S(=O)(=O)c3ccc4c(c3)C(C(C)C)C(=O)N4)CC2)c1` (stereo unspecified), the activity change, negative = inhibition is -11.9% [at 57.1 µM] (inactive).

With `Cc1oc(-c2ccccc2)nc1Cn1c(SCc2cccc(C(F)(F)F)c2)nc2cccnc21`, the “activity change, negative = inhibition” value is -3.84% (inactive).

For `Cc1ccc2nc(N3CCN(c4cccc(Cl)c4)CC3)c3nnnn3c2c1`, the “activity change, negative = inhibition” value is -7.42% (inactive).

Turning to `O=c1[nH]n2c(-c3ccccc3)nc(O)c2c2ccccc12`, the “activity change, negative = inhibition” value was -1.83% (inactive).

For `N#Cc1nc(-c2ccc(OCc3ccccc3)cc2)oc1NCCCN1CCOCC1`, the Potency was 50.1 µM (active).

As to `CC(O)c1ccc(OCCN(C)c2ccccn2)cc1` (stereo unspecified), the “activity change, negative = inhibition” value is 0.0135% (inactive).

Take `O=C(COc1ccc(/C=N/NS(=O)(=O)c2ccccc2)cc1)NCCc1ccccc1`: the “activity change, negative = inhibition” value was -3.74% (inactive).

Consider `O=C(O)c1ccc(N/N=C/c2cn(-c3ccccc3)nc2-c2cccs2)cc1`, for which the Potency was 79.4 µM (active).

For `CN(C(=O)CN1C(=O)/C(=C/c2ccc(Cl)cc2)SC1=S)C1CCS(=O)(=O)C1` (stereo unspecified), the “activity change, negative = inhibition” value is -16.7% (inactive).

As to `Cc1cccc(C(=O)Nc2ccc(-c3nc4ncccc4o3)cc2C)c1`, the “activity change, negative = inhibition” value is -1.15% (inactive).

On to `CCOc1cc(-c2nnc(SCC(=O)NC3CCCCC3)nc2-c2ccc(OC)c(OCC)c2)ccc1OC`, for which the Potency is 79.4 µM (active).

In the case of `Cc1ccc(Nc2ccccc2N)cc1`, the Potency was 44.7 µM (active).

Regarding `COc1ccc(N2CCN(S(=O)(=O)CCNC(=O)C(c3ccccc3)c3ccccc3)CC2)cc1`, the “activity change, negative = inhibition” value was 1.98% (inactive).

In the case of `O=C(O)c1ccc(Cn2c(SCc3ccc(F)cc3)nc3ccncc32)cc1`, the “activity change, negative = inhibition” value was -1.05% (inactive).

Regarding `Cc1ccc(NC(=O)C2CCN(S(=O)(=O)c3cc(-c4noc(C)n4)ccc3C)CC2)c(C)c1`, the “activity change, negative = inhibition” value was -7.07% (inactive).

For `O=C(NCc1ccc(F)cc1)c1ccc(Cn2c(SCc3ccc(F)cc3)nc3cccnc32)cc1`, the “activity change, negative = inhibition” value is 1.21% (inactive).

Take `Cc1cc(C)c(NC(=O)Cn2c(SCC(=O)NCc3ccccc3)nc3ccccc32)c(C)c1`: the “activity change, negative = inhibition” value is -19.9% (inactive).

Regarding `CCOC(=O)c1sc(=S)n(-c2cccc(OC)c2)c1N`, the Potency is 50.1 µM (active).

Regarding `CCC1=C/C(=C\c2ccc3c(c2)OCO3)C(=O)S1`, the Potency was 44.7 µM (active).
